Source: PubChem BioAssay AID1159580 (chemical genetic matrix, 2015)
Among all 5,500 compounds or so, about 2,000 (36%) were called active. Another 18% or so got no clear call; they are omitted. Cut-off read from the data, not from the text of the source: active = normalized growth mostly below about 0.91 (no sharp cut-off); inconclusive = no clear call, values can overlap the other calls; inactive = mostly above about 0.92. This is one part of the list.

Assay: chemical genetic growth profiling, strain panel (AID 1159580);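 note: tested at 20 µM; growth read once vehicle control cultures reached saturation at 30 °C; 1 = growth at the plate median or of vehicle wells; lower values mean less growth of the strain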
Conditions: S. cerevisiae deletion strains, growth OD

Measured: normalized growth

CC(C)=CCCC(C)C1CC[C@@]2(C)C3=C(CC[C@]12C)C1(C)CC[C@H](O)C(C)(C)C1CC3 (stereo not given in full)
inactive: locus YBR021W, strain FUR4, hits give low values 0.867 | locus YBR229C, strain ROT2, hits give low values 1.02 | locus YCL029C, strain bik1, hits give low values 0.972 | locus YDL035C, strain GPR1, hits give low values 0.904 | locus YDL074C, strain BRE1, hits give low values 0.962 | locus YDL101C, strain DUN1, hits give low values 0.992 | locus YDL185W, strain tfp1, hits give low values 1.01 | locus YDL192W, strain arf1, hits give low values 0.977 | locus YDR101C, strain arx1, hits give low values 1.01 | locus YDR150W, strain NUM1, hits give low values 1.05 | locus YDR162C, strain NBP2, hits give low values 0.958 | locus YDR318W, strain mcm21, hits give low values 0.985 | locus YDR388W, hits give low values 1.03 | locus YDR502C, strain sam2, hits give low values 0.945 | locus YER110C, hits give low values 1.01 | locus YER155C, strain BEM2, hits give low values 1.03 | locus YER167W, strain BCK2, hits give low values 1.05 | locus YGL086W, strain mad1, hits give low values 1 | locus YGL248W, strain PDE1, hits give low values 0.929 | locus YGR135W, strain pre9, hits give low values 0.941 | locus YGR252W, strain gcn5, hits give low values 0.78 | locus YHR079C, strain IRE1 (second series), hits give low values 1.01 | locus YHR094C, strain hxt1, hits give low values 1.02 | locus YHR129C, strain ARP1, hits give low values 1.04 | locus YHR200W, strain rpn10, hits give low values 1.01 | locus YIL066C, strain RNR3, hits give low values 1.03 | locus YIL073C, strain SPO22, hits give low values 0.923 | locus YIL125W, strain kgd1, hits give low values 1.04 | locus YIR030C, strain dcg1, hits give low values 1.02 | locus YJL095W, strain BCK1, hits give low values 0.947 | locus YJL134W, strain LCB3, hits give low values 1.04 | locus YJL168C, strain set2, hits give low values 1.02 | locus YJL187C, strain SWE1 (second series), hits give low values 0.959 | locus YKL068W, hits give low values 1.03 | locus YKL085W, strain MDH1 (second series), hits give low values 1.05 | locus YKL085W, strain MDH1, hits give low values 1.05 | locus YKR001C, strain vps1, hits give low values 0.94 | locus YLR039C, strain RIC1, hits give low values 0.702 | locus YLR058C, strain SHM2, hits give low values 0.981 | locus YLR102C, strain apc9, hits give low values 1.01 | locus YLR262C, strain YPT6, hits give low values 0.664 | locus YLR268W, strain sec22, hits give low values 0.957 | locus YLR371W, strain rom2, hits give low values 1.02 | locus YLR418C, strain cdc73, hits give low values 0.877 | locus YML016C, strain PPZ1, hits give low values 1.03 | locus YML032C, strain rad52, hits give low values 0.956 | locus YML124C, strain tub3, hits give low values 1.03 | locus YMR078C, strain ctf18, hits give low values 1.03 | locus YMR223W, strain ubp8, hits give low values 0.978 | locus YMR307W, strain GAS1, hits give low values 0.952 | locus YNL067W, strain RPL9B, hits give low values 0.988 | locus YNL128W, strain TEP1, hits give low values 0.98 | locus YNL233W, strain BNI4, hits give low values 0.994 | locus YNL250W, strain rad50, hits give low values 0.966 | locus YNL271C, strain bni1, hits give low values 0.994 | locus YNL298W, strain CLA4, hits give low values 0.924 | locus YNL307C, strain MCK1, hits give low values 0.998 | locus YNR052C, strain pop2, hits give low values 0.961 | locus YOL006C, strain TOP1, hits give low values 0.903 | locus YOL012C, strain htz1 1.68 | locus YOL147C, strain pex11, hits give low values 1.04 | locus YOR061W, strain CKA2, hits give low values 1.01 | locus YOR069W, strain VPS5, hits give low values 1.02 | locus YOR136W, strain idh2, hits give low values 0.998 | locus YOR144C, strain elg1, hits give low values 1.02 | locus YOR184W, strain ser1, hits give low values 0.891 | locus YOR316C, strain cot1, hits give low values 1.02 | locus YPL241C, strain CIN2, hits give low values 1.03 | locus YPR119W, strain clb2, hits give low values 1.03 | locus YPR141C, strain kar3, hits give low values 1.04 | locus YPR163C, strain tif3, hits give low values 0.93 | locus YPR167C, strain met16, hits give low values 0.973 | strain wtn01, hits give low values 0.974
active: locus YGL078C, strain dbp3, hits give low values 0.875 | locus YKL009W, strain mrt4, hits give low values 0.822
